Compound activity from PubChem BioAssay.
HSF1 inh: HSF1 inhibition. NIH3T3-HGL HSE-luciferase, MG132-induced, luminescence 8 h; stronger effect = lower value. activity change, negative = inhibition, % at 7.5 µM (by protocol). 300,000 tested, 0.77% active. AID 2098;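 active means more than half of replicate wells show activity change below -50%, luminescence cut by over half; inconclusive means some wells, but at most half, below -50%; inactive means no replicate well below -50%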;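 further: luciferase reports HSF-1 transcriptional activity via heat shock element; 0% = median of DMSO wells and -100% = zero luminescence signal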
HSF1 activator: increases HSF-1 driven luciferase reporter signal; NIH3T3-HGL HSF-1 luciferase reporter, MG132, 8 h; 100% = twice DMSO control signal; activation, % at 9 µM; 300,000 tested, 1.7% active; AID 504408;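 active means mean replicate activation of at least 50% with a set share of replicates each reaching 50%; inconclusive means only one of those two conditions met; inactive means mean below 50% and too few replicates reaching it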;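 further: 0% = median of the neutral control wells and 100% = twice that signal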
esBAF inh: SWI/SNF esBAF complex inhibition | mouse ES cells, Bmi1-luciferase knock-in reporter, 24 h; 100% = twice the neutral-well signal | reporter increase, % at 12.5 µM | 350,000 tested, 2% active | AID 602393; in the data active means activation above about 40%; inconclusive means no clear call, values can overlap the other calls;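 further: 0% = median of the plate's neutral control wells and 100% = double that signal; a rise in the Bmi1 reporter signal indicates esBAF inhibition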
Wnt bcat act: activates Wnt/beta-catenin signaling in a reporter cell assay; AID 743398; activator, plate reader; activation, % at 9.35 µM; 300,000 tested, 1.2% active; in the data active means activation above about 30%, passing the limit was not always enough; inconclusive means no clear call, values can overlap the other calls;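 further: 0% = neutral control wells and 100% = positive control wells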
MITF TRPM1 HTS: increases MITF-driven TRPM1 promoter luciferase signal; AID 588334; 300,000 tested, 0.75% active; activation, % at 12.5 µM; SK-MEL-5 TRPM1-promoter luciferase, 24 h; % of positive control, neutral wells = 0;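 active means mean activation of at least 80% with every replicate also reaching 80%; inconclusive means mean reaches 80% but some replicate falls short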;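 further: 0% = neutral control wells and 100% = parthenolide positive control wells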
Starred values were filed as active, the others as inactive; ? = inconclusive; . = no result shown. Only some compounds are listed: those with a hit (about 3.9% of all), similar ones and a draw of the others.

SMILES	HSF1 inh	HSF1 activator	esBAF inh	Wnt bcat act	MITF TRPM1 HTS
COc1ccc(N2CCN(C(=O)c3ccc4nc(N5CCCCC5)sc4c3)CC2)cc1	-9	-21	62*	12	50
Cn1c(-c2ccc3ccccc3n2)nc2cnccc21	23	28	66*	-2	.
O=C(CSc1nc2ccccc2[nH]1)N1CCN(c2ccc(F)cc2)CC1	9	25	.	.	1
C[C@@H]1CN([C@@H](C)CO)C(=O)c2cc(NC(=O)NC3CCCCC3)ccc2O[C@@H](C)CCCCO[C@H]1CN(C)C(=O)CCCN(C)C	.	.	1	.	.
COCC(=O)N(C)C[C@H]1Oc2cc(-c3ccccc3F)ccc2S(=O)(=O)N([C@H](C)CO)C[C@@H]1C	.	.	0	.	.
O=C(Nc1ccccc1F)c1cc2nc(C(F)F)cc(C(F)F)n2n1	23	30	58*	.	55
O=C(Nc1ccc2oc(=O)ccc2c1)c1ccc2ccccc2c1	17	60*	.	11	50
Oc1ccc2ccccc2c1/C=N/n1cnnc1	-3	-10	.	-2	-22
COc1ccc(N(CC(=O)Nc2cccc(SC)c2)S(C)(=O)=O)cc1	16	22	45*	.	29
C[C@@H]1CN([C@H](C)CO)S(=O)(=O)c2ccc(C#C[C@@H](C)O)cc2O[C@H]1CN(C)C	.	.	0	.	.
N#C/C(=C\c1ccc(Cl)c([N+](=O)[O-])c1)c1ccccn1	14	35	.	-1	0
O=C(Nc1ccc2c(c1)[C@H]1C[C@H](CC(=O)N3CCCCC3)O[C@H](CO)[C@H]1O2)NC1CCCC1	.	.	-4	.	.
COc1cccc(C(=O)NNC(=O)c2cccc3ccccc23)c1	.	.	17	-3	23
N=c1oc2ccc(Cl)cc2cc1C(=O)Nc1ccc(F)cc1	9	16	7	36*	36
COc1ccc(-c2c(C)nn3c(Cl)c(C)c(C)nc23)cc1	29	60*	-3	-2	.
O=C(CSc1n[nH]c(=O)[nH]c1=O)c1ccccc1	3	9	-6	.	2
FC(F)(F)c1ccc(-c2nc3ccccc3s2)cc1	.	.	16	0	.
Cc1cc(=O)[nH]c(N/N=C/c2sccc2C)n1	-28	-28	10	2	0
C[C@@H]1CN([C@@H](C)CO)C(=O)c2cccc(NC(=O)Nc3ccc(C(F)(F)F)cc3)c2O[C@H]1CN(C)S(=O)(=O)c1ccccc1	.	.	-3	.	.
Cc1nc(SCC(=O)Nc2nccs2)c(C#N)c(C)c1C	.	.	-66	-2	-45
O=C(/C=C/C(=O)N1CCc2ccccc2C1)N1CCc2ccccc2C1	0	0	.	0	9
CCC(=O)N1C[C@H](O)COC[C@H]2O[C@H](CC(=O)NCc3ccc(Oc4ccccc4)cc3)CC[C@@H]21	.	.	8	.	.
C[C@H]1CN([C@@H](C)CO)C(=O)Cc2cc(NC(=O)Nc3ccc4c(c3)OCO4)ccc2O[C@@H]1CN(C)S(=O)(=O)c1cn(C)cn1	.	.	1	.	.
CCC(=O)Nc1ccc2c(c1)OC[C@@H](C)N(C(=O)C1CCC1)C[C@H](C)[C@@H](OC)CN(C)C2=O	.	.	4	.	.
COc1ccc(S(=O)(=O)Nc2cccc3c2O[C@@H](CN(C)S(=O)(=O)c2cccs2)[C@H](C)CN([C@H](C)CO)C3=O)cc1	.	.	7	.	.
SMILES	HSF1 inh	HSF1 activator	esBAF inh	Wnt bcat act	MITF TRPM1 HTS
O=C1C=C(Nc2ccccc2O)c2ccccc2C1=O	58	84*	6	12	-100
O=C(Nc1cccc(F)c1)N[C@H]1CC[C@H](CCn2cc(Cc3ccccc3)nn2)O[C@H]1CO	.	.	-1	.	.
C[C@H](CO)N1C[C@H](C)[C@@H](CN(C)C(=O)NC2CCCCC2)Oc2ccc(NC(=O)CCN3CCOCC3)cc2CC1=O	.	.	-2	.	.
Cc1nn2c(N)c(-c3ccccc3)cnc2c1-c1ccccc1	-1	3	50*	-1	.
O=C(Nc1ccccc1O)c1csc2c1CCCC2	39	93*	.	38*	49
CCc1cc(C(=O)Nc2ccc(C)cc2Br)cs1	33	48	.	70*	.
O=C(COc1ccc(Cl)cc1Br)Nc1ccncc1	-3	10	79*	11	71
Cc1cc(C)n2nc(-c3ccc(Cl)cc3)cc2n1	25	37	20	34*	24
Cc1ccc(NC(=O)c2ccc(F)cc2)cc1S(=O)(=O)N1CCCCCC1	4	5	6	-13	-17
CS(=O)(=O)N(CC(=O)NCCSC1CCCCC1)c1ccc2c(c1)OCO2	-67*	-74	-7	.	0
N/C(=N\OC(=O)COc1ccccc1)c1cccnc1	10	29	.	29	104*
O=C(NC(=S)NCCO)c1sc2ccccc2c1Cl	23	29	53*	42*	45
Cn1c2ccccc2c(=O)c2ccc(NCCc3cccs3)cc21	.	.	?	?	95*
[O-][n+]1c(/C=C/c2ccccc2)ccc2ccccc21	22	41	1	37*	21
Cc1sc2nc(-c3ccc(Br)cc3)oc(=O)c2c1C	-1	10	55*	.	.
CS(=O)(=O)c1ncc(Cl)c(C(=O)Nc2ccc(OC(F)F)cc2)n1	-91*	-91	-35	.	.
Cc1ccc2nc(NCc3ccccc3)c(C=O)c(=O)n2c1	57	90*	0	-6	8
C[C@H]1CCCCO[C@H](CN(C)Cc2ccc3c(c2)OCO3)[C@@H](C)CN([C@@H](C)CO)C(=O)c2cc(NC(=O)NC3CCCCC3)ccc2O1	.	.	-12	.	.
Cc1[nH]c2ccccc2c1C(=O)/C=C/c1ccccc1Cl	84	113*	.	-4	15
CC(C)NS(=O)(=O)c1ccc(NC(=O)Cc2ccsc2)cc1	7	7	20	3	5
CC(C)NC(=O)N(C)C[C@@H]1Oc2c(NS(=O)(=O)c3cccs3)cccc2C(=O)N([C@H](C)CO)C[C@@H]1C	.	.	-4	.	.
CCOc1cc(/C=N/Nc2cccc(C(=O)O)c2)ccc1OC(=O)c1ccccc1	-5	-8	-69	-13	-91
O=C(CS(=O)(=O)c1ccccc1)CS(=O)(=O)c1ccccc1	.	.	.	-1	.
COc1ccc(N=C2SC(CC(=O)Nc3ccccc3)C(=O)N2Cc2ccco2)cc1 (stereo unspecified)	-5	14	-5	44*	-6
CCC(=O)N1CCCCN2[C@H](CO)[C@@H](c3ccc(-c4cccc(C#N)c4)cc3)[C@H]2C1	.	.	2	.	.
Cc1ccc(S(=O)(=O)Nc2ccc3c(c2)C(=O)N([C@@H](C)CO)C[C@@H](C)[C@H](CN(C)C(=O)Nc2ccccc2)OCCCC[C@@H](C)O3)cc1	.	.	9	.	.
COc1ccccc1-c1cnc2c(c1)C(=O)N([C@@H](C)CO)C[C@H](C)[C@@H](CN(C)C(=O)c1ccccc1)O2	.	.	4	.	.
O=C(CN1CCN(c2ccc(O)cc2)CC1)Nc1cc(S(=O)(=O)N2CCCCC2)ccc1Cl	0	9	.	-2	-11
